We go through three compounds from PubChem BioAssay (EPA / NIEHS).

Read-out in experiment [1]: C-C motif chemokine 2 (Homo sapiens) (UniProt P13500)
As to the kind of experiment: BSK_KF3CT_MCP1: BioMAP Diversity Plus: KF3CT Assay for Monocyte Chemoattractant Protein 1 (MCP1/CCL2) Biomarker Activity (AID 2283073). The note with it: primary human keratinocytes with fibroblasts; actives raise or lower the signal. The method, boiled down: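 KF3CT skin co-culture (keratinocytes/foreskin fibroblasts), 24 h post-dose; MCP-1 by ELISA; gain/loss of signal fit bidirectionally vs DMSO baseline.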

Read-out in experiment [2]: Matrix Metallopeptidase 9 (MMP9), MMP9 (gene 4318)
Description: BSK_KF3CT_MMP9: BioMAP Diversity Plus: KF3CT Assay for Matrix Metallopeptidase 9 (MMP9) Biomarker Activity (AID 2283074). The note with it: primary human keratinocytes with fibroblasts; actives raise or lower the signal. The gist of the method:
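Keratinocyte plus foreskin fibroblast human primary skin co-culture was dosed with chemical and MMP-9 was quantified by ELISA 24 h later. Bidirectional curve fitting used DMSO as negative control and activity baseline.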

Read-out in experiment [3]: urokinase plasminogen activator (uPA), PLAU (gene 5328)
Description: BSK_KF3CT_uPA: BioMAP Diversity Plus: KF3CT Assay for urokinase plasminogen activator (uPA) Biomarker Activity (AID 2283075). The note with it: primary human keratinocytes with fibroblasts; actives raise or lower the signal. The gist of the method: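 Human keratinocyte plus foreskin fibroblast primary co-culture exposed to chemical for 24 h. uPA levels were quantified by ELISA, and activity was fitted bidirectionally against a DMSO negative-control baseline.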

Read-out in experiment [4]: CD40, CD40 (gene 958)
Description: BSK_LPS_CD40: BioMAP Diversity Plus: LPS Assay for CD40 Biomarker Activity (AID 2283076). The note with it: primary human HUVEC with PBMC; actives raise or lower the signal. The gist of the method:
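ELISA readout of CD40 in HUVEC/PBMC co-culture (BSK_LPS system), 24 h post-dosing; bidirectional curve fit, DMSO baseline; parallel SRB total-protein staining for cytotoxicity.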

Read-out in experiment [5]: E-selectin (Homo sapiens) (UniProt P16581)
Description: BSK_LPS_Eselectin: BioMAP Diversity Plus: LPS Assay for Eselectin Biomarker Activity (AID 2283077). The note with it: primary human HUVEC with PBMC; actives raise or lower the signal. The gist of the method:
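ELISA readout of E-selectin, 24 h post-dose, HUVEC + PBMC co-culture (LPS system). Gain or loss of signal vs DMSO baseline, bidirectional fit.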

Read-out in experiment [6]: Interleukin-8 (IL8), CXCL8 (gene 3576)
As to the kind of experiment: BSK_LPS_IL8: BioMAP Diversity Plus: LPS Assay for Interleukin-8 (IL8) Biomarker Activity (AID 2283078). The note with it: primary human HUVEC with PBMC; actives raise or lower the signal. The gist of the method:
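HUVEC + PBMC co-culture, LPS-activated; test chemicals dosed, IL-8 read by ELISA at 24 h. Bidirectional curve fit vs DMSO baseline (gain or loss of signal).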

A short description of experiment [7]: BSK_LPS_SRB: Viability Assessment in the BioMAP Diversity Plus: LPS Assay (AID 2283079).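 Note: total protein by sulforhodamine B absorbance as a cytotoxicity measure; measured one day after compound addition; fitted in both directions against DMSO so loss or gain of signal counts.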 The note with it: primary human HUVEC with PBMC. The gist of the method:
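HUVEC + PBMC co-culture, LPS-stimulated; compound 24 h. 10% TCA fix, 0.1% SRB stain, A560. Bidirectional fit vs DMSO.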

Read-out in experiment [8]: Interleukin-1 alpha (IL1a), IL1A (gene 3552)
Description: BSK_LPS_IL1a: BioMAP Diversity Plus: LPS Assay for Interleukin-1 alpha (IL1a) Biomarker Activity (AID 2283080). The note with it: primary human HUVEC with PBMC; actives raise or lower the signal. The gist of the method: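 HUVEC/PBMC co-culture, LPS system; 24 h after dosing; IL-1a by ELISA; gain or loss of signal fitted bidirectionally vs DMSO baseline.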

Read-out in experiment [9]: Monocyte Chemoattractant Protein-1 (MCP1), CCL2 (gene 6347)
Description: BSK_LPS_MCP1: BioMAP Diversity Plus: LPS Assay for Monocyte Chemoattractant Protein-1 (MCP1) Biomarker Activity (AID 2283081). The note with it: primary human HUVEC with PBMC; actives raise or lower the signal. The method, boiled down: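 ELISA read-out of MCP-1 after 24 h chemical dosing of a human umbilical vein endothelial cell/peripheral blood mononuclear cell co-culture stimulated with LPS. Gain or loss of signal fitted relative to DMSO controls.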

Experiment [10] is described as follows: BSK_LPS_PGE2: BioMAP Diversity Plus: LPS Assay for Prostaglandin E2 (PGE2) Biomarker Activity (AID 2283082). The note with it: primary human HUVEC with PBMC; actives raise or lower the signal. The gist of the method:
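HUVEC plus human PBMC co-culture stimulated with LPS; secreted PGE2 quantified by ELISA 24 h after chemical dosing. Activity fitted bidirectionally against DMSO baseline; parallel SRB staining (0.1% SRB after 10% TCA fixation, 560 nm) flags overt cytotoxicity.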

Read-out in experiment [11]: Macrophage colony-stimulating factor (MCSF), CSF1 (gene 1435)
As to the kind of experiment: BSK_LPS_MCSF: BioMAP Diversity Plus: LPS Assay for Macrophage colony-stimulating factor (MCSF) Biomarker Activity (AID 2283083). The note with it: primary human HUVEC with PBMC; actives raise or lower the signal. The method, boiled down:
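HUVEC + PBMC co-culture (human primary), 24 h post-dose; M-CSF by ELISA; gain/loss of signal fitted bidirectionally vs DMSO baseline.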

Read-out in experiment [12]: Tissue Factor, F3 (gene 2152)
Description: BSK_LPS_TissueFactor: BioMAP Diversity Plus: LPS Assay for Tissue Factor Biomarker Activity (AID 2283084). The note with it: primary human HUVEC with PBMC; actives raise or lower the signal. The gist of the method:
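HUVEC/PBMC co-culture, LPS-activated; CD142 ELISA read 24 h post-dose; bidirectional curve fit vs DMSO negative control.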

Read-out in experiment [13]: Tumor necrosis factor (Homo sapiens) (UniProt P01375)
Description: BSK_LPS_TNFa: BioMAP Diversity Plus: LPS Assay for Tumour Necrosis Factor alpha (TNFa) Biomarker Activity (AID 2283085). The note with it: primary human HUVEC with PBMC; actives raise or lower the signal. The gist of the method: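 Human umbilical vein endothelial cells co-cultured with PBMC and stimulated with LPS. TNFa was measured by ELISA 24 h after chemical dosing, fitted bidirectionally relative to DMSO.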

Read-out in experiment [14]: Vascular cell adhesion molecule 1 (VCAM1), VCAM1 (gene 7412)
As to the kind of experiment: BSK_LPS_VCAM1: BioMAP Diversity Plus: LPS Assay for Vascular cell adhesion molecule 1 (VCAM1) Biomarker Activity (AID 2283086). The note with it: primary human HUVEC with PBMC; actives raise or lower the signal. The gist of the method: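 Human umbilical vein endothelial cells co-cultured with PBMC and stimulated with LPS; VCAM-1 measured by ELISA 24 h after dosing. Bidirectional curve fitting against DMSO baseline; cytotoxicity tracked in parallel by SRB total-protein staining.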

Read-out in another experiment: CD38, CD38 (gene 952)
As to the kind of experiment: BSK_SAg_CD38: BioMAP Diversity Plus: SAg Assay for CD38 Biomarker Activity (AID 2283087). The note with it: primary human HUVEC with PBMC; actives raise or lower the signal. The gist of the method: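 Human HUVEC plus PBMC co-culture stimulated with superantigen; CD38 measured by ELISA 24 h after chemical dosing. Fluorescence read-out, bidirectional fit against DMSO; cytotoxicity tracked in parallel by SRB and Alamar Blue.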

Read-out in experiment [15]: CD40, CD40 (gene 958)
As to the kind of experiment: BSK_SAg_CD40: BioMAP Diversity Plus: SAg Assay for CD40 Biomarker Activity (AID 2283088). The note with it: primary human HUVEC with PBMC; actives raise or lower the signal. The gist of the method:
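HUVEC/PBMC co-culture, 24 h post-dose; CD40 by ELISA, fluorescence intensity; bidirectional fit vs DMSO negative control.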

Read-out in the next experiment: CD69, CD69 (gene 969)
Description: BSK_SAg_CD69: BioMAP Diversity Plus: SAg Assay for CD69 Biomarker Activity (AID 2283089). The note with it: primary human HUVEC with PBMC; actives raise or lower the signal. The method, boiled down:
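Values derive from bidirectional fitting relative to DMSO vehicle. Cells: umbilical vein endothelium plus peripheral blood mononuclear cells, treated 24 h before fluorescent ELISA for CD69.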

Read-out in experiment [16]: Monocyte Chemoattractant Protein-1 (MCP1), CCL2 (gene 6347)
Description: BSK_SAg_MCP1: BioMAP Diversity Plus: SAg Assay for Monocyte Chemoattractant Protein-1 (MCP1) Biomarker Activity (AID 2283090). The note with it: primary human HUVEC with PBMC; actives raise or lower the signal. The gist of the method:
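MCP-1 levels in the endothelial–PBMC SAg co-culture were quantified by ELISA at 24 h post-dosing; both increases and decreases versus DMSO scored. Cytotoxicity monitored by SRB total protein in parallel cultures.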

Read-out in experiment [17]: E-selectin (Homo sapiens) (UniProt P16581)
As to the kind of experiment: BSK_SAg_Eselectin: BioMAP Diversity Plus: SAg Assay for Eselectin Biomarker Activity (AID 2283091). The note with it: primary human HUVEC with PBMC; actives raise or lower the signal. The gist of the method:
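E-selectin ELISA readout at 24 h post-dosing in human umbilical vein endothelial cell/PBMC co-culture; gain or loss of signal fitted relative to DMSO baseline.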

Read-out in experiment [18]: Monokine induced gamma interferon (MIG), CXCL9 (gene 4283)
Description: BSK_SAg_MIG: BioMAP Diversity Plus: SAg Assay for Monokine induced gamma interferon (MIG) Biomarker Activity (AID 2283092). The note with it: primary human HUVEC with PBMC; actives raise or lower the signal. The method, boiled down:
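Values reflect bidirectional fitting of ELISA-measured MIG against DMSO vehicle, taken 24 h after dosing of a co-culture of human umbilical vein endothelial cells and peripheral blood mononuclear cells.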

Each structure is given as a SMILES string. Values joined by “and” are separate entries in the source; they are usually repeats but may differ in a detail not shown here. Equal values may be shown once. Some structures have more than one record in an assay (separate samples or runs), and their calls can disagree. Active and inactive are the calls of the source. Rule for the calls: active = hit-call score of the fitted dose curve at least 0.9, where 1 is the maximum; inactive = score below 0.9.

Sequence of Tumor necrosis factor (Homo sapiens) (P01375 whole entry, looked up): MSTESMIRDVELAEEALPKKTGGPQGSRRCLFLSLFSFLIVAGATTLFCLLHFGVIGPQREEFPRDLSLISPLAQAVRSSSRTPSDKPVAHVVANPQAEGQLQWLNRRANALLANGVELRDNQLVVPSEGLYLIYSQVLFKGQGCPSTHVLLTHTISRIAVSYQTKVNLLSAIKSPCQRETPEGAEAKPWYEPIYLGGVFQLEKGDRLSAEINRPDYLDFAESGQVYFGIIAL
Sequence of E-selectin (Homo sapiens) (P16581 whole entry, looked up): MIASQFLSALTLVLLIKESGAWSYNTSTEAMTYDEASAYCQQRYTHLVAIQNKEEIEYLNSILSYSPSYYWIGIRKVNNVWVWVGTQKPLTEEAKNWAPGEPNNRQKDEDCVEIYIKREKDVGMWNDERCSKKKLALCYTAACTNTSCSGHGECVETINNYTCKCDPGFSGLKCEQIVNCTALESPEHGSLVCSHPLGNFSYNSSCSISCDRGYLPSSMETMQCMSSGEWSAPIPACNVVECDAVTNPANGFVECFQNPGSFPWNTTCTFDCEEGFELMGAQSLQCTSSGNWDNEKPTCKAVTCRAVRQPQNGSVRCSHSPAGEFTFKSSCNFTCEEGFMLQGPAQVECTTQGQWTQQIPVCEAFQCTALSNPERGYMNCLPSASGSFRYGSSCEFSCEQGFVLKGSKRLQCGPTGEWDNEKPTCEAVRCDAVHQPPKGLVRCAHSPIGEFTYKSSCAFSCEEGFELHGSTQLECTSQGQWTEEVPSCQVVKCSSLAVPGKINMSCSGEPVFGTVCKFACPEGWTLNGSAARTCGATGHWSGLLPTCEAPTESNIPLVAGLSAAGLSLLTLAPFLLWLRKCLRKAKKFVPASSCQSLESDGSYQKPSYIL

One may read the AC50 as the concentration giving half of the maximal activity seen. Turning to `CC[Si](OC(C)=O)(OC(C)=O)OC(C)=O`, the outcome in [1] is “inactive”; in experiment [2], “inactive”; in [3], “inactive”; with CD40, CD40 (gene 958) [4], “inactive”; in [5] it was “inactive”; in experiment [6], “inactive”. Moreover, the result in experiment [7], in experiment [8], in experiment [9], in experiment [10], in experiment [11] and in experiment [12] was inactive. The outcome in [13] is “inactive”; in experiment [14], “inactive”; with CD38, CD38 (gene 952), “inactive”; with CD40, CD40 (gene 958) [15] it was “inactive”; in the experiment with CD69, CD69 (gene 969), “inactive”; in [16], “inactive”. Besides, the outcome in [17] and in experiment [18] was inactive. In addition, the AC50 with CD40, CD40 (gene 958) [4] is 626 nM (active).

Turning to `O=C(O)c1ccc([N+](=O)[O-])cc1`, the outcome in experiment [1] was “inactive”; in experiment [2], “inactive”; in experiment [3] it was “inactive”; in the experiment with CD40, CD40 (gene 958) [4] it was “inactive”; in [5], “inactive”; in [6], “inactive”. For the same compound, the result in experiment [7], in [8], in experiment [9], in [10], in experiment [11] and in experiment [12] was inactive. Besides, the outcome in experiment [13] was “inactive”; in [14], “inactive”; with CD38, CD38 (gene 952), “inactive”; with CD40, CD40 (gene 958) [15] it was “inactive”; with CD69, CD69 (gene 969), “inactive”; in [16], “inactive”. For the same compound, the outcome in experiment [17] and in [18] was inactive.

Turning to `C[C@H]1C[C@@H]2[C@H]([C@@H](O)C[C@@]3(C)[C@H]2CC[C@]3(O)C(=O)CO)[C@@]2(C)C=CC(=O)C=C12`, the outcome in [1] is “inactive”; in [3], “inactive”; with CD40, CD40 (gene 958) [4], “inactive”; in experiment [5] it was “inactive”; in [6] it was “inactive”; in experiment [7], “inactive”. Moreover, the outcome in [8], in experiment [9], in [10], in experiment [11], in experiment [12] and in experiment [14] was inactive. Besides, the outcome with CD38, CD38 (gene 952) is “inactive”; with CD40, CD40 (gene 958) [15], “inactive”; in the experiment with CD69, CD69 (gene 969), “inactive”; in [16], “inactive”; in [18], “inactive”. Besides, the AC50 was 6.44 µM (active) in [12]; 4.93 µM (active) and 3.97 µM (active) in [13]; 3.1 µM (active) and 1.1 µM (active) in [17].
